# From PMC12820563, “FoxP3 forms a head-to-head dimer in vivo and stabilizes its multimerization on adjacent microsatellites”
# Over roughly 16,000 sequences, “rpm ratio (pull-down/input)” has its median near 0.5; the highest 2% begin near 5.5. The sample holds the highest values, similar sequences and a random draw of the others, so the mix is not that of the screen.
# Target: T1, MBP-FoxP3dN (Mus musculus, UniProt Q99JB6 188-423)
# T1 sequence: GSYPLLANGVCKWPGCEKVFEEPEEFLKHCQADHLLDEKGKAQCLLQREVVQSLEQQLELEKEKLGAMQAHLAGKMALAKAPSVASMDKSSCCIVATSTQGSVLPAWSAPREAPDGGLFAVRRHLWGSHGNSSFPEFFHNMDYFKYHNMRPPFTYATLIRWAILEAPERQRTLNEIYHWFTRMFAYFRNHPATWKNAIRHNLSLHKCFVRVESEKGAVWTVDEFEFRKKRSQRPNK
# Assay: PD-seq (MBP pull-down with sequencing); 20 mM Tris-HCl pH 7.5, 100 mM NaCl, 1.5 mM MgCl2, 0.4 uM protein, 0.1 uM dsDNA library, 30 min, room temperature, amylose pull-down; high values mean tight binding
# Conditions: protein: recombinant; tags: His6-MBP; chain copies: 2; dsDNA, one strand shown
# Procedure, shortened: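 A fragment of mouse FoxP3 or FoxP1 without its N-terminus, carrying a His6-MBP tag and produced in E. coli, was combined at 0.4 µM with a 0.1 µM degenerate double-stranded DNA library filled in with Klenow. The mixture sat for 30 min at room temperature in Tris pH 7.5 buffer containing NaCl and MgCl2. Protein–DNA complexes were captured on amylose resin, washed three times, and the DNA was freed with proteinase K, barcoded by PCR and sequenced on Illumina. Binding is expressed as reads-per-million enrichment of pull-down over input, with replicates pooled.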
row,Sequence,binding signal
1,GATGATTGTTCTCCCAGCTGATGAATTATGCTGTTCGAGTAAACAAATTTTCCTAATCTTTCTGTTCAAGCGCCATCTAC,3.42 RPM ratio (pull-down/input)
2,GATGATTGTTCTCCCAGCTGATGAATTGCAGCATTCGAGTAAACAAATTTTCCTAATCTTTCTGTTCAAGCGCCATCTAC,5.93 RPM ratio (pull-down/input)
3,GATGATTGTTCTCCCAGCTGATGAATTATTTTTGTCGAGTAAACAAATTTTCCTAATCTTTCTGTTCAAGCGCCATCTAC,0.947 RPM ratio (pull-down/input)
4,GATGATTGTTCTCCCAGCTGATGAATTGTCTATTTCGAGTAAACAAATTTTCCTAATCTTTCTGTTCAAGCGCCATCTAC,1.18 RPM ratio (pull-down/input)
5,GATGATTGTTCTCCCAGCTGATGAATTTAATCAATCGAGTAAACAAATTTTCCTAATCTTTCTGTTCAAGCGCCATCTAC,0.269 RPM ratio (pull-down/input)
6,GATGATTGTTCTCCCAGCTGATGAATTTTACGCGTCGAGTAAACAAATTTTCCTAATCTTTCTGTTCAAGCGCCATCTAC,0.624 RPM ratio (pull-down/input)
7,GATGATTGTTCTCCCAGCTGATGAATTATGTAATTCGAGTAAACAAATTTTCCTAATCTTTCTGTTCAAGCGCCATCTAC,3.03 RPM ratio (pull-down/input)
8,GATGATTGTTCTCCCAGCTGATGAATTATTATTATCGAGTAAACAAATTTTCCTAATCTTTCTGTTCAAGCGCCATCTAC,1.99 RPM ratio (pull-down/input)
9,GATGATTGTTCTCCCAGCTGATGAATTTGACGTATCGAGTAAACAAATTTTCCTAATCTTTCTGTTCAAGCGCCATCTAC,1.27 RPM ratio (pull-down/input)
10,GATGATTGTTCTCCCAGCTGATGAATTTGTCGGTTCGAGTAAACAAATTTTCCTAATCTTTCTGTTCAAGCGCCATCTAC,3.1 RPM ratio (pull-down/input)
11,GATGATTGTTCTCCCAGCTGATGAATTGTTGACATCGAGTAAACAAATTTTCCTAATCTTTCTGTTCAAGCGCCATCTAC,5.72 RPM ratio (pull-down/input)
12,GATGATTGTTCTCCCAGCTGATGAATTTCCGCCGTCGAGTAAACAAATTTTCCTAATCTTTCTGTTCAAGCGCCATCTAC,0.555 RPM ratio (pull-down/input)
13,GATGATTGTTCTCCCAGCTGATGAATTCATAGGCTCGAGTAAACAAATTTTCCTAATCTTTCTGTTCAAGCGCCATCTAC,0.321 RPM ratio (pull-down/input)
14,GATGATTGTTCTCCCAGCTGATGAATTGTAGCCGTCGAGTAAACAAATTTTCCTAATCTTTCTGTTCAAGCGCCATCTAC,0.622 RPM ratio (pull-down/input)
15,GATGATTGTTCTCCCAGCTGATGAATTCCTCGCTTCGAGTAAACAAATTTTCCTAATCTTTCTGTTCAAGCGCCATCTAC,0.285 RPM ratio (pull-down/input)
16,GATGATTGTTCTCCCAGCTGATGAATTTCTGTTGTCGAGTAAACAAATTTTCCTAATCTTTCTGTTCAAGCGCCATCTAC,1.28 RPM ratio (pull-down/input)
17,GATGATTGTTCTCCCAGCTGATGAATTAAGACGATCGAGTAAACAAATTTTCCTAATCTTTCTGTTCAAGCGCCATCTAC,0.207 RPM ratio (pull-down/input)
18,GATGATTGTTCTCCCAGCTGATGAATTTGCCATGTCGAGTAAACAAATTTTCCTAATCTTTCTGTTCAAGCGCCATCTAC,1.45 RPM ratio (pull-down/input)
19,GATGATTGTTCTCCCAGCTGATGAATTATGATTTTCGAGTAAACAAATTTTCCTAATCTTTCTGTTCAAGCGCCATCTAC,1.8 RPM ratio (pull-down/input)
20,GATGATTGTTCTCCCAGCTGATGAATTGTTGTTTTCGAGTAAACAAATTTTCCTAATCTTTCTGTTCAAGCGCCATCTAC,7.89 RPM ratio (pull-down/input)
21,GATGATTGTTCTCCCAGCTGATGAATTAGGCATTTCGAGTAAACAAATTTTCCTAATCTTTCTGTTCAAGCGCCATCTAC,6.35 RPM ratio (pull-down/input)

row,Sequence,binding signal
1,GATGATTGTTCTCCCAGCTGATGAATTACTATTATCGAGTAAACAAATTTTCCTAATCTTTCTGTTCAAGCGCCATCTAC,0.758 RPM ratio (pull-down/input)
2,GATGATTGTTCTCCCAGCTGATGAATTGTGCTTGTCGAGTAAACAAATTTTCCTAATCTTTCTGTTCAAGCGCCATCTAC,5.16 RPM ratio (pull-down/input)
3,GATGATTGTTCTCCCAGCTGATGAATTGGATCCGTCGAGTAAACAAATTTTCCTAATCTTTCTGTTCAAGCGCCATCTAC,0.219 RPM ratio (pull-down/input)
4,GATGATTGTTCTCCCAGCTGATGAATTCCTCCGTTCGAGTAAACAAATTTTCCTAATCTTTCTGTTCAAGCGCCATCTAC,0.255 RPM ratio (pull-down/input)
5,GATGATTGTTCTCCCAGCTGATGAATTTGGTGCTTCGAGTAAACAAATTTTCCTAATCTTTCTGTTCAAGCGCCATCTAC,1.59 RPM ratio (pull-down/input)
6,GATGATTGTTCTCCCAGCTGATGAATTAGTTAGGTCGAGTAAACAAATTTTCCTAATCTTTCTGTTCAAGCGCCATCTAC,1.51 RPM ratio (pull-down/input)
7,GATGATTGTTCTCCCAGCTGATGAATTTAGTTAGTCGAGTAAACAAATTTTCCTAATCTTTCTGTTCAAGCGCCATCTAC,2.54 RPM ratio (pull-down/input)
8,GATGATTGTTCTCCCAGCTGATGAATTTGCATTGTCGAGTAAACAAATTTTCCTAATCTTTCTGTTCAAGCGCCATCTAC,5.29 RPM ratio (pull-down/input)
9,GATGATTGTTCTCCCAGCTGATGAATTTAGAGGCTCGAGTAAACAAATTTTCCTAATCTTTCTGTTCAAGCGCCATCTAC,0.583 RPM ratio (pull-down/input)
10,GATGATTGTTCTCCCAGCTGATGAATTCCCCATGTCGAGTAAACAAATTTTCCTAATCTTTCTGTTCAAGCGCCATCTAC,0.259 RPM ratio (pull-down/input)
11,GATGATTGTTCTCCCAGCTGATGAATTTACTTCTTCGAGTAAACAAATTTTCCTAATCTTTCTGTTCAAGCGCCATCTAC,0.632 RPM ratio (pull-down/input)
12,GATGATTGTTCTCCCAGCTGATGAATTATTGCAGTCGAGTAAACAAATTTTCCTAATCTTTCTGTTCAAGCGCCATCTAC,1.18 RPM ratio (pull-down/input)
13,GATGATTGTTCTCCCAGCTGATGAATTAATTTGCTCGAGTAAACAAATTTTCCTAATCTTTCTGTTCAAGCGCCATCTAC,3.03 RPM ratio (pull-down/input)
14,GATGATTGTTCTCCCAGCTGATGAATTCTTTTGTTCGAGTAAACAAATTTTCCTAATCTTTCTGTTCAAGCGCCATCTAC,0.487 RPM ratio (pull-down/input)
15,GATGATTGTTCTCCCAGCTGATGAATTATGTTAGTCGAGTAAACAAATTTTCCTAATCTTTCTGTTCAAGCGCCATCTAC,5.81 RPM ratio (pull-down/input)
16,GATGATTGTTCTCCCAGCTGATGAATTAGAGAGTTCGAGTAAACAAATTTTCCTAATCTTTCTGTTCAAGCGCCATCTAC,0.399 RPM ratio (pull-down/input)
17,GATGATTGTTCTCCCAGCTGATGAATTAGTTCTCTCGAGTAAACAAATTTTCCTAATCTTTCTGTTCAAGCGCCATCTAC,0.491 RPM ratio (pull-down/input)
18,GATGATTGTTCTCCCAGCTGATGAATTTTCCGCATCGAGTAAACAAATTTTCCTAATCTTTCTGTTCAAGCGCCATCTAC,1.07 RPM ratio (pull-down/input)
19,GATGATTGTTCTCCCAGCTGATGAATTGCCTTTTTCGAGTAAACAAATTTTCCTAATCTTTCTGTTCAAGCGCCATCTAC,1.02 RPM ratio (pull-down/input)
20,GATGATTGTTCTCCCAGCTGATGAATTTGTATATTCGAGTAAACAAATTTTCCTAATCTTTCTGTTCAAGCGCCATCTAC,6.34 RPM ratio (pull-down/input)
21,GATGATTGTTCTCCCAGCTGATGAATTATGCGCCTCGAGTAAACAAATTTTCCTAATCTTTCTGTTCAAGCGCCATCTAC,2.82 RPM ratio (pull-down/input)

row,Sequence,binding signal
1,GATGATTGTTCTCCCAGCTGATGAATTTTGCCTCTCGAGTAAACAAATTTTCCTAATCTTTCTGTTCAAGCGCCATCTAC,5.78 RPM ratio (pull-down/input)
2,GATGATTGTTCTCCCAGCTGATGAATTATTCCATTCGAGTAAACAAATTTTCCTAATCTTTCTGTTCAAGCGCCATCTAC,0.434 RPM ratio (pull-down/input)
3,GATGATTGTTCTCCCAGCTGATGAATTAATTATGTCGAGTAAACAAATTTTCCTAATCTTTCTGTTCAAGCGCCATCTAC,1.89 RPM ratio (pull-down/input)
4,GATGATTGTTCTCCCAGCTGATGAATTTTGTTAGTCGAGTAAACAAATTTTCCTAATCTTTCTGTTCAAGCGCCATCTAC,6.69 RPM ratio (pull-down/input)
5,GATGATTGTTCTCCCAGCTGATGAATTGTATGGGTCGAGTAAACAAATTTTCCTAATCTTTCTGTTCAAGCGCCATCTAC,1.19 RPM ratio (pull-down/input)
6,GATGATTGTTCTCCCAGCTGATGAATTGTTACGATCGAGTAAACAAATTTTCCTAATCTTTCTGTTCAAGCGCCATCTAC,0.792 RPM ratio (pull-down/input)
7,GATGATTGTTCTCCCAGCTGATGAATTTAGGGTATCGAGTAAACAAATTTTCCTAATCTTTCTGTTCAAGCGCCATCTAC,1.02 RPM ratio (pull-down/input)
8,GATGATTGTTCTCCCAGCTGATGAATTCTATATATCGAGTAAACAAATTTTCCTAATCTTTCTGTTCAAGCGCCATCTAC,1.18 RPM ratio (pull-down/input)
9,GATGATTGTTCTCCCAGCTGATGAATTCTATGTGTCGAGTAAACAAATTTTCCTAATCTTTCTGTTCAAGCGCCATCTAC,1.96 RPM ratio (pull-down/input)
10,GATGATTGTTCTCCCAGCTGATGAATTTTGCATTTCGAGTAAACAAATTTTCCTAATCTTTCTGTTCAAGCGCCATCTAC,6.44 RPM ratio (pull-down/input)
11,GATGATTGTTCTCCCAGCTGATGAATTTGTTTTTTCGAGTAAACAAATTTTCCTAATCTTTCTGTTCAAGCGCCATCTAC,6.93 RPM ratio (pull-down/input)
12,GATGATTGTTCTCCCAGCTGATGAATTACTTTCTTCGAGTAAACAAATTTTCCTAATCTTTCTGTTCAAGCGCCATCTAC,0.388 RPM ratio (pull-down/input)
13,GATGATTGTTCTCCCAGCTGATGAATTATATGCGTCGAGTAAACAAATTTTCCTAATCTTTCTGTTCAAGCGCCATCTAC,1.07 RPM ratio (pull-down/input)
14,GATGATTGTTCTCCCAGCTGATGAATTATCAGGCTCGAGTAAACAAATTTTCCTAATCTTTCTGTTCAAGCGCCATCTAC,0.299 RPM ratio (pull-down/input)
15,GATGATTGTTCTCCCAGCTGATGAATTGTCCTATTCGAGTAAACAAATTTTCCTAATCTTTCTGTTCAAGCGCCATCTAC,0.45 RPM ratio (pull-down/input)
16,GATGATTGTTCTCCCAGCTGATGAATTTGCAGCTTCGAGTAAACAAATTTTCCTAATCTTTCTGTTCAAGCGCCATCTAC,1.22 RPM ratio (pull-down/input)
17,GATGATTGTTCTCCCAGCTGATGAATTACTTCACTCGAGTAAACAAATTTTCCTAATCTTTCTGTTCAAGCGCCATCTAC,0.319 RPM ratio (pull-down/input)
18,GATGATTGTTCTCCCAGCTGATGAATTTAAACGCTCGAGTAAACAAATTTTCCTAATCTTTCTGTTCAAGCGCCATCTAC,0.381 RPM ratio (pull-down/input)
19,GATGATTGTTCTCCCAGCTGATGAATTCGAACACTCGAGTAAACAAATTTTCCTAATCTTTCTGTTCAAGCGCCATCTAC,0.457 RPM ratio (pull-down/input)
20,GATGATTGTTCTCCCAGCTGATGAATTGGATCGTTCGAGTAAACAAATTTTCCTAATCTTTCTGTTCAAGCGCCATCTAC,0.402 RPM ratio (pull-down/input)
21,GATGATTGTTCTCCCAGCTGATGAATTGTGTTTGTCGAGTAAACAAATTTTCCTAATCTTTCTGTTCAAGCGCCATCTAC,8.45 RPM ratio (pull-down/input)
